Experimental findings from PubChem BioAssay (Tox21) are described below.

Results filed as inconclusive are left out. Values without a mark were called inactive. Calls of active or inactive are those of the source. Calls follow the shape of the dose curve; as a rule, active = well fitted inhibition curve with a large enough effect in the signal ratio in the repeat runs (not every such curve was filed as active); inconclusive = weak or mixed curves, or effect the other way; inactive = flat fitted curve, though single readings scatter; the % refers to the signal ratio.
% is scaled to controls: 0 for no effect and ±100 for the full control effect.

The assay in a line: cAMP Responsive Elements (CRE) small molecule antagonists, cell-based qHTS assay (AID 1963591). The following applies: CRE-bla HEK293T, beta-lactamase FRET ratio; series mostly up to 92.4 µM; activity change, negative = inhibition: at the top concentration. An excerpt:
U.S. Tox21 Program National Center for Advancing Translational Sciences [NCATS] Division of Preclinical Innovation [DPI] U.S. Environmental Protection Agency [EPA] National Institutes of Environmental Health Sciences [NIEHS] National Toxicology Program [NTP] U.S. Food and Drug Administration [FDA] Tox21 Assay Overview: CREB (cyclic-AMP Responsive Element Binding Protein) is a cellular transcription factor. It binds to certain DNA sequences called cAMP Responsive Elements (CRE) and regulates the transcription of the genes. […] This cell line can be used to find agonists/antagonists of the cyclic AMP signaling pathway. The activation of the report gene under culture conditions can be detected by fluorescence intensity. This cell line has been used to screen the Tox21 10K compound library to […].
Tox21 Assay Protocol Summary: CRE-bla Hek 293T cells were suspended in assay medium (DMEM containing 10% dialyzed FBS, 0.1 mM NEAA, 1 mM sodium pyruvate and 25 mM HEPES) and dispensed at 2,000 cells/4 uL /well into 1536-well black wall/clear bottom plates using a Multidrop Combi (ThermoFisher Scientific, Waltham, MA) dispenser. After the assay plates were incubated at 37 C/5% CO2 for 18 hrs, 23 nL of compounds dissolved in DMSO, positive controls or DMSO only was transferred to the assay plate by a pintool workstation (Kalypsys, San Diego, CA), followed by addition of 1 […] uL of 1.25uM NKH477 (0.25 uM as final concentration) in assay medium using a Flying Reagent Dispenser (Aurora Discovery, San Diego, CA). The plates were incubated at 37 C and 5% CO2 for 3 hrs. Then 1 uL of LiveBLAzer B/G FRET substrate (Invitrogen, Carlsbad, CA) was added to each well using Bioraptr Flying Reagent Dispenser (FRD, Aurora Discovery, San Diego, CA). The plates were incubated at room temperature for 2 h.
As for `CC[C@@H]1C[C@H](N(Cc2cc(C(F)(F)F)cc(C(F)(F)F)c2)C(C)=O)c2cc(C(F)(F)F)ccc2N1C(=O)OC(C)C`, the “activity change, negative = inhibition” value is 1.01%.

On to `O=C(O)CCC(=O)Nc1ccc(S(=O)(=O)Nc2nccs2)cc1`, for which the “activity change, negative = inhibition” value is -5.77% [at 42.4 µM].

For the molecule `O=C1OC(=O)c2ccc3c4c(ccc1c24)C(=O)OC3=O`, the “activity change, negative = inhibition” value was -0.363%.

Consider `CCc1c(Br)c(Br)c(Br)c(Br)c1Br`, for which the “activity change, negative = inhibition” value is 1.17%.

Take `C=C(C)[C@@H]1CC[C@@H](C)C[C@@H]1O`: the “activity change, negative = inhibition” value was 0.194%.

As to `O=c1[nH]c(=O)c2cn[nH]c2[nH]1`, the “activity change, negative = inhibition” value is -15.2%.

Consider `Cc1cc(CCC(=O)OCCOCCOCCOC(=O)CCc2cc(C)c(O)c(C(C)(C)C)c2)cc(C(C)(C)C)c1O`, for which the “activity change, negative = inhibition” value is 9.17%.

Turning to `O=C[C@H](O)[C@H](O)[C@H](O)CO`, the “activity change, negative = inhibition” value was -1%.

On to `NS(=O)(=O)c1cc2c(cc1Cl)NC(C1CC3C=CC1C3)NS2(=O)=O` (stereo not given), for which the “activity change, negative = inhibition” value is -3.28% [at 42.4 µM].

Consider `CCOC(=O)CN`, for which the “activity change, negative = inhibition” value was -5.82%.

Consider `CC(C)(CO)[C@@H](O)C(=O)NCCC(=O)O`, for which the “activity change, negative = inhibition” value was 3.77%.

Take `CC1(C)C2=CCCC(C)(C)[C@]23CC[C@H]1C3`: the “activity change, negative = inhibition” value is -16.7%.

`C[C@]12CC[C@@H]3c4ccc(O)cc4CC[C@H]3[C@@H]1CCC2=O`: the Potency result is “inactive”.

With `CC/C=C\CCOC(=O)CC`, the “activity change, negative = inhibition” value was 5.16%.

For the molecule `Cc1ccccc1OCC(O)CO` (stereo not given), the “activity change, negative = inhibition” value is -1.71% [at 42.4 µM].

Turning to `O=Cc1ccc(Cl)c(Cl)c1`, the “activity change, negative = inhibition” value was -7.97%.

Turning to `Oc1ccc(O)c2c(O)cccc12`, the “activity change, negative = inhibition” value was -1.67%.

In the case of `C=CC(O)CCCCC` (stereo not given), the “activity change, negative = inhibition” value is 0.843%.

Consider `CN1CCc2cccc3c2[C@H]1Cc1ccc(O)c(O)c1-3`, for which the Potency entry is “inactive”.

Take `CC(=O)c1cccc([N+](=O)[O-])c1`: the “activity change, negative = inhibition” value is 3.01%.

As for `CCC(C)S` (stereo not given), the activity change, negative = inhibition is -3.11% [at 3.27 µM].

As for `CCC(O)CO` (stereo not given), the “activity change, negative = inhibition” value is -4.64%.

For `CN1C(CCl)Nc2cc(Cl)c(S(N)(=O)=O)cc2S1(=O)=O` (stereo not given), the “activity change, negative = inhibition” value is -4.66% [at 42.4 µM].

In the case of `CC(C)CCCCCOC(=O)CS`, the “activity change, negative = inhibition” value was 28.1%.

In the case of `CCCSSCCC`, the “activity change, negative = inhibition” value is -1.43%.

`C=C1CC/C=C(\C)CC[C@@H]2[C@@H]1CC2(C)C`: the “activity change, negative = inhibition” value is -13.6%.

Regarding `Cc1ccc(CO)cc1`, the “activity change, negative = inhibition” value was -7.53%.

`C=C(C)C(=O)OCCC(F)(F)C(F)(F)C(F)(F)C(F)(F)C(F)(F)C(F)(F)F`: the “activity change, negative = inhibition” value is 2.12%.

For the molecule `c1ccc2sc(SSN3CCOCC3)nc2c1`, the Potency result is “inactive”.

Take `CCCCCCCC/C=C\CCCCCCCC(N)=O`: the “activity change, negative = inhibition” value was 1.87%.

As for `Cc1cncc(C)c1`, the “activity change, negative = inhibition” value was -8.63%.

In the case of `CC(C)(N=C=O)c1cccc(C(C)(C)N=C=O)c1`, the Potency result was “inactive”.

As to `CCCC(=O)CC`, the “activity change, negative = inhibition” value was 1.19%.

As to `CN(C)c1ccc(Cc2ccc(N(C)C)cc2)cc1`, the Potency result was “inactive”.

Take `OC[C@H]1O[C@@H]2O[C@H]3[C@H](O)[C@@H](O)[C@@H](O[C@H]4[C@H](O)[C@@H](O)[C@@H](O[C@H]5[C@H](O)[C@@H](O)[C@@H](O[C@H]6[C@H](O)[C@@H](O)[C@@H](O[C@H]7[C@H](O)[C@@H](O)[C@@H](O[C@H]1[C@H](O)[C@H]2O)O[C@@H]7CO)O[C@@H]6CO)O[C@@H]5CO)O[C@@H]4CO)O[C@@H]3CO`: the “activity change, negative = inhibition” value was -1.04%.

Consider `C#CC(C)(O)CC(C)C` (stereo not given), for which the “activity change, negative = inhibition” value was 0.825%.

On to `CCn1c2ccccc2c2ccccc21`, for which the “activity change, negative = inhibition” value is -5.87%.

As for `CC(=O)OCCc1ccccc1`, the “activity change, negative = inhibition” value was -0.589%.

As for `CCCCCCCCS`, the “activity change, negative = inhibition” value was 4.85%.

With `CCNc1nc(N)nc(Cl)n1`, the “activity change, negative = inhibition” value was 6.66%.
